From PubChem
Only some compounds are listed: those with a hit (about 2% of all), similar ones and a draw of the others.
Mcl-1 Bim block = inhibitors of Bim peptide binding to Mcl-1, primary screen, biochemical, bead-based flow cytometry, multiplex; Induced myeloid leukemia cell differentiation protein Mcl-1 (Homo sapiens), Q07820; Bim peptide-Mcl-1 binding; inhibition, % at 10 µM; 0.1% of 190,000 active; in the data active = inhibition above about 40%;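 also: 0% = no compound tracer wells and 100% = peptide blocker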
Target sequence (Q07820 whole entry, looked up): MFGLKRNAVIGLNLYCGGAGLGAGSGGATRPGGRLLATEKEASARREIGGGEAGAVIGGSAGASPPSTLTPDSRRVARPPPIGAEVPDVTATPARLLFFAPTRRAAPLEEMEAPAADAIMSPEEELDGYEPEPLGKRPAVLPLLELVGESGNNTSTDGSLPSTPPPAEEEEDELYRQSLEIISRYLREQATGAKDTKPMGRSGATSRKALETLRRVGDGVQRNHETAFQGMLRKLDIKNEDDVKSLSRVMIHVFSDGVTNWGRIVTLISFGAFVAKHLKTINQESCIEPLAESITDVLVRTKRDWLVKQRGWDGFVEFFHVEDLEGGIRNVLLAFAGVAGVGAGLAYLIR
MCL1 BIM primary = inhibitors of MCL1 binding to BIM-BH3, primary screen, biochemical, fluorescence polarization | Induced myeloid leukemia cell differentiation protein Mcl-1 (Homo sapiens), Q07820 | GST-MCL1 / FITC-Bim-BH3 fluorescence polarization | inhibition, % at 10.9 µM | 0.68% of 320,000 active;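 active = inhibition above the mean inhibition of all tested compounds plus 3 SD, set per campaign, cut at about 40% in these data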;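 also: 0% = DMSO wells and 100% = unlabeled Bim-BH3 peptide control; higher means more loss of mP so more displacement of Bim peptide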
Mcl1-Bid inh = Mcl-1/Bid binding inhibitors, primary screen, biochemical, TR-FRET, 1536-well. Induced myeloid leukemia cell differentiation protein Mcl-1 (Homo sapiens), Q07820. TR-FRET Mcl-1/Bid-Dy647 peptide binding. inhibition, % at 21.7 µM. 0.97% of 220,000 active;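 active = compounds that cut the binding signal by more than half at the single screening dose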;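 also: His-tagged Mcl-1 with europium anti-His antibody binding Bid BH3 peptide; 0% = Mcl-1 plus peptide wells and 100% = peptide-only wells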
Mcl1 Noxa PPI = Mcl-1/Noxa binding inhibitors, primary screen, biochemical, TR-FRET, 1536-well; Induced myeloid leukemia cell differentiation protein Mcl-1 (Homo sapiens), Q07820; TR-FRET Mcl-1/Noxa peptide binding, 2 h; inhibition, % at 21.7 µM; 1.5% of 220,000 active; AID 1022, 2008;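 active = compounds that cut the protein-peptide binding signal by more than 50% relative to plate controls in a single-dose test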;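 also: His-tagged Mcl-1 with rhodamine Noxa BH3 peptide and terbium anti-His antibody; 0% = Mcl-1 plus Noxa peptide wells and 100% = peptide-only wells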
Bcl-xL conf = Bcl-xL inhibitors blocking Bim BH3 binding, confirmation, counter-screen for MCL1 inhibitor project, biochemical, fluorescence polarization; shares compounds with MCL1 BIM primary; GST-Bcl-xL / FITC-Bim BH3 peptide FP binding; inhibition, % at 10.9 µM; 54% of 1,700 active;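 active = inhibition above a cutoff equal to the mean inhibition of all tested compounds plus 3 SD, cut at about 30% in these data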;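 also: 0% = DMSO wells and 100% = unlabeled Bim BH3 control peptide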
Target sequence (Q07817 whole entry, looked up): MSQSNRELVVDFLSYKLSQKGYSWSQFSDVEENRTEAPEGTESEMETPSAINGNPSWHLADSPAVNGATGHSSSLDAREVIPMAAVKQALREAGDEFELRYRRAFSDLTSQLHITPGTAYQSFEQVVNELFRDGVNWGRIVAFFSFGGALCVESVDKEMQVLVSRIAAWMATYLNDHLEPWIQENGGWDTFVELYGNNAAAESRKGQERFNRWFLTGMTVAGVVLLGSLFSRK
MCL1 inh confirm = inhibitors of MCL1 binding to BIM-BH3, confirmation, biochemical, fluorescence polarization, triplicate; GST-MCL1 / FITC-Bim-BH3 fluorescence polarization; shares compounds with MCL1 BIM primary; inhibition, % at 10.9 µM; 61% of 1,700 active; AID 2168, 2009;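 active = inhibition above the average of all tested compounds plus 3 SD, cut at about 40% in these data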;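 also: 0% = DMSO wells and 100% = unlabeled Bim-BH3 control peptide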
Numbers without * were called inactive; . = no result shown; + = active, no number; ! = not confirmed by another sample.

SMILES	Mcl-1 Bim block	MCL1 BIM primary	Mcl1-Bid inh	Mcl1 Noxa PPI	Bcl-xL conf	MCL1 inh confirm
COC(=O)CCCC1=CC2=CC(=O)C(C)(OC(=O)c3cccs3)C(=O)C2=CN1c1ccc(OC)cc1 (stereo unspecified)	.	14.2	-65.6	-31.1	.	.
CCCCC1=CC2=C(c3ccco3)C(=O)C(C)(OC(=O)c3ccc(OC)cc3)C(=O)C2=CN1C1CCCC1 (stereo unspecified)	.	135.4*	.	.	64.0*	79.2*
CCC(=Nc1ccc(N)cc1)C1=C(O)C(C(=O)OC)C(C)(C)CC1=O (stereo unspecified)	5.0	61.0*	-59.4	16.4	30.3*	19.1
CCC(Cc1ccccc1)NC(=O)CCNS(=O)(=O)c1cc(Br)cnc1N (stereo unspecified)	.	-1.4	.	.	.	.
Cc1cc(C)cc(NC(=O)CC2Oc3ccc(C)cc3NC2=O)c1 (stereo unspecified)	.	-4.1	.	.	.	.
COc1ccc(OC)c2c1C(=O)C(Cl)=C(Cl)C2=O	.	70.8*	-77.8	98.6*	47.0*	65.2*
C/C(Cl)=C\Cn1c(N2CCCC2)nc2c1c(=O)n(C)c(=O)n2C	.	13.0	.	.	.	.
Cc1cc(C(=O)NN)n[nH]1	.	56.1*	-23.8	8.5	1.3	7.0
CC(NC(=O)CN(Cc1ccccc1)S(=O)(=O)c1ccccc1)c1cccnc1 (stereo unspecified)	.	6.9	.	.	.	.
CCc1oc2ccccc2c1C(=O)c1cc(Br)c(O)c(Br)c1	-4.0	62.3*	51.8*!	33.3	4.3	11.6
CC(C(=O)Nc1ccc(N2CCOCC2)cc1)N1C(=O)NC(C)(C)C1=O (stereo unspecified)	.	2.4	.	.	.	.
Cc1ccccc1NN=Nc1nc2c([nH]1)c(=O)n(C)c(=O)n2C	-1.0	11.1	-32.1	23.0	.	.
O=C(CNC(=O)Cc1ccccc1)N=Nc1c(O)[nH]c2ccccc12	.	-4.5	.	.	.	.
COc1ccc2nc(-c3ccco3)c(-c3ccco3)nc2c1	3.0	88.3*	26.0	101.0*	76.3*	125.9*
O=C(CNc1cc(S(=O)(=O)N2CCOCC2)ccc1NCC1CCCO1)Nc1cccc(F)c1 (stereo unspecified)	.	-6.2	.	.	.	.
CC(C)(CNC(=O)c1cccc(NS(=O)(=O)c2ccc(Br)cc2)c1)N1CCOCC1	.	-0.2	.	.	.	.
O=C(CSc1nc2nn(-c3ccccc3)c(=O)c-2c2n1CCCCC2)c1ccc(O)c(O)c1	.	77.4*	.	.	33.5*	81.7*
CCCOc1ccc(CNC(=S)Nc2ccccc2)cc1Cl	.	42.2*	.	.	7.5	9.2
COc1cccc(-c2nc3c(c(=O)[nH]c(=O)n3Cc3ccccc3)n2CCO)c1OC(F)F	.	-3.9	.	.	.	.
COCCCn1c(=NC(=O)c2ccccc2)c(C#N)cc2c(=O)n3cccc(C)c3nc21	.	+	-4.9	18.4	76.2*	105.3*
Nc1nn2c(-c3ccccc3)cc(=O)[nH]c2c1N=Nc1ccc(O)cc1	6.0	64.4*	79.5*	36.6	37.5*	74.0*
Nc1nc(-c2cccs2)c(CC(=O)O)s1	-1.0	-5.1	-48.3	29.8	.	.
CCOC(=O)c1ccc(NC(=O)CSc2nc(C)cc(=O)[nH]2)cc1	-1.0	40.9*	-3.8	85.2*	22.6	50.7*
Nc1ccccc1N1CCN(C(=O)c2ccccc2)CC1	0.0	108.3*	-23.4	14.6	12.3	10.6
COc1cccc(C(=O)/C=C/Nc2cccc(O)c2)c1	0.0	94.5*	-63.0	18.3	17.0	21.9
SMILES	Mcl-1 Bim block	MCL1 BIM primary	Mcl1-Bid inh	Mcl1 Noxa PPI	Bcl-xL conf	MCL1 inh confirm
Cc1ccc2[nH]c(=O)c(C(c3nnnn3CC3CCCO3)N3CCOCC3)cc2c1 (stereo unspecified)	0.0	-1.4	-0.5	2.2	.	.
Oc1ccc(O)c(/C(=N/Nc2ccccc2)c2ccccc2)c1	.	48.7*	.	.	17.1	13.0
CCN(CC)c1ccc2cc(-c3nc(-c4ccc(OC)cc4)cs3)c(=O)oc2c1	.	110.5*	-19.1	-0.7	114.5*	133.9*
CCN(c1ccc(NS(=O)(=O)c2cc(Cl)ccc2Cl)cc1)C(C)C	-2.0	23.8	-58.1	48.2	.	.
CC(C)c1ccc(C2C3CSCC=C3C(C#N)=C(N)C2(C#N)C#N)cc1 (stereo unspecified)	-1.0	-12.8	-28.4	13.7	.	.
COc1cc(OC)cc(C(=O)NCCCCCCNC(=O)c2cc(OC)cc(OC)c2)c1	.	48.5*	.	.	38.5*	49.5*
Cn1nc(-c2ccccc2)cc1NS(=O)(=O)c1ccccc1	.	-3.8	-3.6	-1.8	.	.
O=C(CN(C(=O)CNC(=O)c1cccs1)c1ccc(F)cc1)NC1CCCCC1	.	0.3	.	.	.	.
CCN(CC(=O)NCc1ccc(Cl)cc1)C(=O)CSCC(=O)Nc1cccc(C)c1	.	-16.0	.	.	.	.
CCn1c(SCC(=O)N2CCOCC2)nc2sc3c(c2c1=O)CCCC3	-2.0	1.6	25.9	10.4	.	.
CCC1CN(C(=O)N2CCC(C(=O)Nc3ccccc3F)CC2)c2ccccc2O1 (stereo unspecified)	.	10.2	.	.	.	.
O=C(NCCc1ccccc1)[C@@H]1CC=C[C@@H]2CCN(C3CCCCC3)C(=O)[C@@H]21	.	2.9	.	.	.	.
Cc1ccc(Cl)cc1NC(=O)COC(=O)CC1CCCCC1	.	-0.3	.	.	.	.
CC(C)NC(=O)N(Cc1ccccc1)Cc1cccs1	.	10.9	-12.4	1.9	.	.
COC(=O)c1ccccc1NC(=O)c1noc2c1CCC2	-4.0	40.9*	-53.2	70.4*	14.5	49.4*
COc1ccc2c(c1)O/C(=C\c1ccco1)C2=O	.	10.3	-20.8	6.6	.	.
COc1ccc(S(=O)(=O)/N=C2/NC(=O)/C(=C/c3ccco3)S2)cc1	-2.0	42.2*	-40.2	8.6	18.4	23.7
Cc1ccccc1OCc1nc2ccccc2c(=O)n1/N=C/c1c[nH]c2ccccc12	-3.0	3.4	-18.0	-2.7	.	.
Cc1ccc(C)c(C(=O)CCC(=O)OCn2nnc3ccccc3c2=O)c1	.	85.3*	.	.	11.7	9.3
CCn1nc(-c2ccccc2)c2nc3ccccc3nc21	-2.0	100.7*	-10.2	6.7	137.4*	139.6*
CCN(CC)C(=O)COc1ccc2c(-c3ccccc3)cc(=O)oc2c1	.	+	.	.	1.5	-2.9
